Source: PubChem BioAssay (several laboratories)
An excerpt weighted towards active compounds, which were near 4.4% of everything screened.
Cav3 T inh – inhibitors of human Cav3.2 T-type calcium channel; O95180; Cav3.2-expressing cells, Fluo-4 calcium fluorescence FDSS; active compounds read low; B-score at 10 µM; 100,000 tested, 4% active; AID 449739;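 active = single-dose well whose peak fluorescence ratio is a statistical outlier from its plate by either plate-standardised score or position-corrected B-score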
IL1B cytotox – toxic to HUVEC cells under IL-1B stimulation. HUVEC cell count loss, Hoechst imaging, IL-1B stimulated. cell count reduction, % at 2 µM. 94,000 tested, 0.41% active. AID 845;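 active = cell count reduction more than 3 SD above the screen-wide mean, cut at about 70% in these data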;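 note: normalized per plate to untreated control cells as the no-loss baseline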
IL1B NFkB pot – enhances IL-1B driven NFkB nuclear translocation. HUVEC IL-1B NFkB p65 nuclear translocation imaging. activation, % at 2 µM. 94,000 tested, 0.3% active. AID 819;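 active = activation above 40%, about the mean plus 3 SD, also judged a hit on visual image review; inconclusive = activation above 40% but not a hit on visual review; inactive = activation not above 40% and no visual hit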;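 note: percent activation is computed from the nuclear over cytoplasmic p65 intensity ratio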
IL1B NFkB inh – blocks IL-1B driven NFkB nuclear translocation in HUVEC cells. inhibition, % at 2 µM. HUVEC IL-1B NFkB p65 nuclear translocation imaging. 94,000 tested, 0.43% active. AID 796;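 active = inhibition above about 30% together with a positive call from visual inspection of the well image, limit read from the data; inconclusive = inhibition above a set limit but visual check negative; inactive = inhibition not above a set limit, visual check negative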;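 note: nuclear over cytoplasmic p65 intensity ratio measured by imaging; 0% = IL-1B stimulated DMSO wells and 100% = unstimulated DMSO wells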
Active calls of the source: *; ? = inconclusive; · = not tested or not shown.

SMILES	Cav3 T inh	IL1B cytotox	IL1B NFkB pot	IL1B NFkB inh
O=C(NCCc1nc2ccccc2[nH]1)c1ccc(F)cc1	-0.494	91.6*	13.4	-13.4
CC(=O)Nc1ccc(S(=O)(=O)NCCc2ccc(S(N)(=O)=O)cc2)cc1	0.0482	-14.0	-30.2	30.2*
O=C(O)CCn1cnc2ccccc2c1=O	-0.0202	29.0	-6.0	6.0
O=C(Cn1c(=O)oc2cc(S(=O)(=O)N3CCCCCC3)ccc21)NC1CCCCC1	0.638	-17.7	1.0	-1.0
COc1ccc(-n2c(Cc3cccn3C)nnc2SCC(=O)Nc2ccccc2F)cc1	-4.45*	·	·	·
Cc1ccc(Cl)cc1N1CCN(C(=O)c2cc3c(=O)n(C)c4ccccc4c3n2C)CC1	-1.27	13.1	-7.4	7.4
O=C(/C=C/c1ccccc1)NC(NC(=S)Nc1ccc(Cl)cc1)C(Cl)(Cl)Cl (stereo not drawn)	-7.43*	-9.8	4.8	-4.8
CC(NC(=O)CCC(=O)NC(C)C1COc2ccccc2O1)C1COc2ccccc2O1 (stereo not drawn)	-8.82*	-29.8	-5.2	5.2
Cc1cc(N2C(=O)C(=O)/C(=C(/O)c3ccc(F)cc3)C2c2cccc(Br)c2)no1 (stereo not drawn)	-3.36	-17.3	-1.5	1.5
CCCC(=O)Nc1c2c(nn1-c1ccc(C)cc1C)CSC2	0.922	82.8*	-15.3	15.3
Cc1ccccc1Sc1c(C#N)c(-c2ccccc2)nn1C	-2.34	-4.8	15.0	-15.0
CCCCC(=O)NC(Nc1nc(C2CC2)cs1)(C(=O)OCC)C(F)(F)F (stereo not drawn)	-1.52	-29.3	-10.1	10.1
CC1Cc2nc(SCC(=O)NCc3ccccc3)n(Cc3ccccc3)c(=O)c2S1 (stereo not drawn)	-2.62	-65.7	10.2	-10.3
O=c1c2ccccc2nnn1CSc1nnc(C2COc3ccccc3O2)n1-c1ccccc1 (stereo not drawn)	-6.05*	·	·	·
CS(=O)(=O)N1c2ccccc2[C@@]2(Br)C[C@H]3C(=O)N[C@@H](Cc4ccccc4)C(=O)N3[C@@H]12	0.0138	·	·	·
N#C/C(=C\c1cn(CCOc2ccccc2)c2ccccc12)C(=O)NCC1CCCO1 (stereo not drawn)	-4.38*	-20.8	1.2	-1.2
Cc1ccc2nc(-c3sc4nc(C)cc(C)c4c3N)[nH]c2c1	0.0141	6.6	-8.0	8.0
CC(C)(c1ccccc1)c1ccc(OCCn2cnc3ccccc3c2=O)cc1	-6.55*	·	·	·
CCOc1cccc(NC(=O)C2CC(=O)NC(=Nc3ccccc3)S2)c1 (stereo not drawn)	-4.88*	-19.3	32.8	-32.8
O=C(CS(=O)(=O)c1ccccc1)Nc1nc(-c2ccccc2)cs1	-4.92*	-19.7	-3.6	3.6
CCOC(=O)Cn1c(=O)n(Cc2ccco2)c(=O)c2ccc(C(=O)NCCc3ccccc3)cc21	-4.57*	-43.3	0.5	-0.5
CCn1c(Cc2ccc(OC)cc2)nnc1SCC(=O)Nc1cccc(C(=O)OC)c1	-1.42	-4.3	5.9	-5.9
S=C(NCCSCc1ccc(Cl)cc1)Nc1ccccc1	·	-20.2	10.4	-10.4
N#Cc1c(NC(=O)CCN2C(=O)c3ccccc3C2=O)oc(-c2ccccc2)c1-c1ccccc1	-7.16*	-2.2	-6.7	6.7
C=CCn1c(Br)nc2c1c(=O)n(C)c(=O)n2C	0.107	20.6	49.4*	-49.4
SMILES	Cav3 T inh	IL1B cytotox	IL1B NFkB pot	IL1B NFkB inh
CCC(C)(CC(=O)N(C)CCC#N)c1ccccc1 (stereo not drawn)	0.0164	83.7*	-25.9	25.9
O=C1CN(C(=O)c2cc(Br)c(Br)s2)c2ccccc2N1	-5.56*	-5.5	-0.1	0.1
COc1ccc(C2Oc3ccccc3C3=C2C(c2cccs2)n2ncnc2N3)cc1 (stereo not drawn)	-7.06*	-163.3	-9.7	9.7
CC(C)(C)n1nnnc1C(c1cccs1)N(Cc1ccccc1)Cc1cccnc1 (stereo not drawn)	-4.57*	-6.7	-0.9	0.9
O=C(NCCc1csc(-c2cccnc2)n1)c1ccccc1	0.148	-11.6	10.9	-10.9
O=C(c1ccc(Cl)c(Cl)c1)N1CCC(=O)N(C(COCc2ccccc2)Cc2ccccc2)CC1 (stereo not drawn)	-5*	·	·	·
CCOC(=O)C1=C(C)N(CCCC(=O)O)C(=O)NC1c1ccc(C(F)(F)F)cc1 (stereo not drawn)	1.22	·	·	·
CCC(C)(C)C(=O)Nc1ncc(S(=O)(=O)c2ccc([N+](=O)[O-])cc2)s1	-5.17*	7.4	-0.9	0.9
FC(F)(F)c1cccc(Cn2nnnc2-c2cccc(C(F)(F)F)c2)c1	-2.79	6.9	-3.7	3.7
CCCCC1(O)CC(C(F)(F)F)=NN1C(=O)COc1ccccc1 (stereo not drawn)	-4.23	-34.4	15.4	-15.4
CCC1Oc2ccc(C)cc2N(CC(=O)NCC2COc3ccccc3O2)C1=O (stereo not drawn)	-5.17*	-8.4	-10.0	10.0
Cc1ccc(N(CCCCN2C(=O)c3ccccc3C2=O)C(=O)c2cccs2)cc1	-5.82*	6.7	-6.2	6.2
COc1ccc(OC)c(NC(=O)C2=C(C)Nc3ncnn3C2c2cccs2)c1 (stereo not drawn)	0.439	·	·	·
COc1cccc(C(=O)CSc2nnnn2C2CCCCC2)c1	-3.13	17.4	1.3	-1.3
CCn1c(COc2ccc(Cl)cc2)nnc1SCC(=O)Nc1ccc2c(c1)OCCO2	0.224	-5.6	15.7	-15.7
CC1CCCCN1S(=O)(=O)c1ccc(NC(=O)c2cccs2)cc1 (stereo not drawn)	-1.59	6.1	15.1	-15.1
O=C(c1ccco1)N1CCN(c2nc(C(F)(F)F)nc3c2nnn3Cc2ccccc2)CC1	-2.33	11.5	40.7*	-40.7
CCOC(=O)C1=C(CNCCc2ccc(Cl)cc2)NC(=O)NC1c1ccc2c(c1)OCO2 (stereo not drawn)	-4.57*	7.8	-1.2	1.2
O=C(NCCc1ccccc1)c1ccc2nc(-c3ccco3)c(-c3ccco3)nc2c1	-10.8*	7.1	-0.1	0.1
CC12CCC(C(=O)N(c3ccccn3)c3ccccn3)(OC1=O)C2(C)C (stereo not drawn)	0.0474	·	·	·
COc1ccccc1NC(=O)C(CCS(C)(=O)=O)N1C(=O)c2ccccc2C1=O (stereo not drawn)	0.013	30.0	42.4*	-42.4
CC(C)OP(=O)(c1ccc(N(C)C)cc1)C(O)c1c(Cl)cccc1Cl (stereo not drawn)	-0.325	-80.8	-4.5	4.5
O=C(CSCc1ccc(Cl)cc1)NCc1ccc2c(c1)OCO2	-6.11*	-75.0	16.6	-16.6
CCCCN1C(=O)C(O)=C(C(C)=O)C1c1ccccc1 (stereo not drawn)	0.878	-2.7	-7.5	7.5
CCN1CCN(S(=O)(=O)c2ccc(S(=O)(=O)N(CC)Cc3ccccc3)cc2)CC1	-0.793	-7.3	4.0	-4.0
O=[N+]([O-])c1ccc(N2CCN(c3ccc(Cl)nn3)CC2)cc1NC1CC1	0.465	-25.0	6.0	-6.0
Cc1cc(Cl)ccc1NC(=O)CN1CCC(C(O)(c2ccccc2)c2ccccc2)CC1	-4.26*	-12.4	5.7	-5.7
Cc1ccc(S(=O)(=O)Cn2nnnc2CN(Cc2ccco2)Cc2cccs2)cc1	-1.9	13.7	8.8	-8.8
COc1cccc(CN(C(=O)Cc2c[nH]c3ccccc23)C(C(=O)NC2CCCCC2)c2cccs2)c1 (stereo not drawn)	-6.56*	4.2	-0.1	0.1
